# Reference: the supplement of paper PMC8728848
# The full list was thinned out, with the strongest signals kept by preference.
# B1: Clec18C (Homo sapiens) (protein)
# chain: MLHPETSPGRGHLLAVLLALLGTAWAEVWPPQLQEQAPMAGALNRKESFLLLSLHNRLRSWVQPPAADMRRLDWSDSLAQLAQARAALCGTPTPSLASGLWRTLQVGWNMQLLPAGLVSFVEVVSLWFAEGQRYSHAAGECARNATCTHYTQLVWATSSQLGCGRHLCSAGQAAIEAFVCAYSPRGNWEVNGKTIVPYKKGAWCSLCTASVSGCFKAWDHAGGLCEVPRNPCRMSCQNHGRLNISTCHCHCPPGYTGRYCQVRCSLQCVHGRLREEECSCVCDIGYGGAQCATKVHFPFHTCDLRIDGDCFMVSSEADTYYRARMKCQRKGGVLAQIKSQKVQDILAFYLGRLETTNEVIDSDFETRNFWIGLTYKTAKDSFRWATGEHQAFTSFAFGQPDNHGFGNCVELQASAAFNWNNQRCKTRNRYICQFAQEHISRWGPGS
# Key:
# Experiment in all cases: glycan array binding signal (z-score within array); higher = stronger binding
# Settings in all cases: glycan notation: IUPAC condensed, linker removed
# [1] = target: Fuc(a1-2)Gal(b1-3)GlcNAc(b1-2)Man(a1-3)[Fuc(a1-2)Gal(b1-3)GlcNAc(b1-2)Man(a1-6)]Man(b1-4)GlcNAc(b1-4)GlcNAc
# Outline: (§1)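 Arrays were curated from the Consortium for Functional Glycomics database, 3228 in total, and kept only where the protein sequence was available. Binding is expressed as a within-array Z-score. This score was averaged across arrays of the same protein sequence at different concentrations or buffers and across linkers, and negative values can be read as non-binding.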
# [2] = target: Fuc(a1-2)Gal(b1-3)[Fuc(a1-4)]GlcNAc(b1-2)Man(a1-3)[Fuc(a1-2)Gal(b1-3)[Fuc(a1-4)]GlcNAc(b1-2)Man(a1-3)]Man(b1-4)GlcNAc(b1-4)GlcNAc
# Outline: as §1
# [3] = target: Fuc(a1-2)Gal(b1-4)GlcNAc(b1-3)Gal(b1-4)GlcNAc(b1-2)Man(a1-3)[Fuc(a1-2)Gal(b1-4)GlcNAc(b1-3)Gal(b1-4)GlcNAc(b1-2)Man(a1-6)]Man(b1-4)GlcNAc(b1-4)GlcNAc
# Outline: as §1
# [4] = target: Fuc(a1-2)Gal(b1-4)GlcNAc(b1-3)GalNAc
# Outline: as §1
# [5] = target: Fuc(a1-2)Gal6S(b1-3)GlcNAc6S
# Outline: as §1
# Fuc(a1-2)[Gal(a1-3)]Gal = target: Fuc(a1-2)[Gal(a1-3)]Gal
# Outline: as §1
# [6] = target: Fuc(a1-2)[Gal(a1-3)]Gal(b1-3)GlcNAc(b1-2)Man(a1-3)[Fuc(a1-2)[Gal(a1-3)]Gal(b1-3)GlcNAc(b1-2)Man(a1-6)]Man(b1-4)GlcNAc(b1-4)GlcNAc
# Outline: as §1
# [7] = target: Fuc(a1-3)[Gal(b1-4)]GlcNAc(b1-3)Gal(b1-4)[Fuc(a1-3)]GlcNAc
# Outline: as §1
# [8] = target: Fuc(a1-3)[GalNAc(b1-4)]GlcNAc6S
# Outline: as §1
# Gal(a1-4)Gal(b1-4)GlcNAc = target: Gal(a1-4)Gal(b1-4)GlcNAc
# Outline: as §1
# [9] = target: Gal(b1-3)GlcNAc(b1-2)[Gal(b1-3)GlcNAc(b1-6)]Man(a1-6)[Gal(b1-3)GlcNAc(b1-2)Man(a1-3)]Man(b1-4)GlcNAc(b1-4)GlcNAc
# Outline: as §1
# [10] = target: Gal(b1-3)GlcNAc(b1-3)Gal(b1-3)GlcNAc
# Outline: as §1
# [11] = target: Gal(b1-3)GlcNAc(b1-3)Gal(b1-4)Glc
# Outline: as §1
# [12] = target: Gal(b1-3)[GlcNAc(b1-6)]GalNAc
# Outline: as §1
# [13] = target: Gal(b1-4)GlcNAc(b1-2)Man(a1-3)[Gal(b1-4)GlcNAc(b1-2)Man(a1-6)]Man(b1-4)GlcNAc(b1-4)GlcNAc
# Outline: as §1
# [14] = target: Gal(b1-4)GlcNAc(b1-2)Man(a1-3)[Gal(b1-4)GlcNAc(b1-2)Man(a1-6)][GlcNAc(b1-4)]Man(b1-4)GlcNAc(b1-4)[Fuc(a1-6)]GlcNAc
# Outline: as §1
# [15] = target: Gal(b1-4)GlcNAc(b1-3)Gal(b1-3)GalNAc
# Outline: as §1
# [16] = target: Gal(b1-4)GlcNAc(b1-3)Gal(b1-4)GlcNAc(b1-3)Gal(b1-4)GlcNAc(b1-3)Gal(b1-4)GlcNAc(b1-2)Man(a1-3)[Gal(b1-4)GlcNAc(b1-3)Gal(b1-4)GlcNAc(b1-3)Gal(b1-4)GlcNAc(b1-3)Gal(b1-4)GlcNAc(b1-2)Man(a1-6)]Man(b1-4)GlcNAc(b1-4)GlcNAc
# Outline: as §1
# [17] = target: Gal(b1-4)GlcNAc(b1-3)Gal(b1-4)GlcNAc(b1-3)Gal(b1-4)GlcNAc(b1-3)Gal(b1-4)GlcNAc(b1-2)Man(a1-3)[Gal(b1-4)GlcNAc(b1-3)Gal(b1-4)GlcNAc(b1-3)Gal(b1-4)GlcNAc(b1-3)Gal(b1-4)GlcNAc(b1-2)Man(a1-6)]Man(b1-4)GlcNAc(b1-4)[Fuc(a1-6)]GlcNAc
# Outline: as §1
# [18] = target: Gal(b1-4)GlcNAc(b1-3)Gal(b1-4)GlcNAc(b1-3)Gal(b1-4)GlcNAc(b1-3)Gal(b1-4)GlcNAc(b1-3)Gal(b1-4)GlcNAc(b1-2)Man(a1-3)[Gal(b1-4)GlcNAc(b1-3)Gal(b1-4)GlcNAc(b1-3)Gal(b1-4)GlcNAc(b1-3)Gal(b1-4)GlcNAc(b1-3)Gal(b1-4)GlcNAc(b1-2)Man(a1-6)]Man(b1-4)GlcNAc(b1-4)[Fuc(a1-6)]GlcNAc
# Outline: as §1
# [19] = target: Gal(b1-4)GlcNAc(b1-3)[Fuc(a1-3)GlcNAc(b1-6)]Gal(b1-4)Glc
# Outline: as §1
# [20] = target: Gal(b1-4)GlcNAc(b1-3)[Gal(b1-4)GlcNAc(b1-6)]Gal(b1-4)GlcNAc
# Outline: as §1
# Gal(b1-4)GlcNAc6P = target: Gal(b1-4)GlcNAc6P
# Outline: as §1
# Gal3S(b1-4)Glc6S = target: Gal3S(b1-4)Glc6S
# Outline: as §1
# [21] = target: Gal3S(b1-4)[Fuc(a1-3)]GlcNAc6S
# Outline: as §1
# GalNAc(b1-3)GlcNAc = target: GalNAc(b1-3)GlcNAc
# Outline: as §1
# [22] = target: GalNAc3S(b1-4)[Fuc(a1-3)]GlcNAc
# Outline: as §1
# [23] = target: GlcA3S(b1-3)Gal(b1-4)GlcNAc(b1-3)Gal(b1-4)Glc
# Outline: as §1
# [24] = target: GlcNAc(b1-3)Gal(b1-4)GlcNAc(b1-2)[GlcNAc(b1-3)Gal(b1-4)GlcNAc(b1-6)]Man(a1-6)[GlcNAc(b1-3)Gal(b1-4)GlcNAc(b1-2)Man(a1-3)]Man(b1-4)GlcNAc(b1-4)GlcNAc
# Outline: as §1
# [25] = target: GlcNAc(b1-3)Gal(b1-4)GlcNAc(b1-6)[Gal(b1-3)]GalNAc
# Outline: as §1
# Man(a1-3)[Man(a1-6)]Man = target: Man(a1-3)[Man(a1-6)]Man
# Outline: as §1
# [26] = target: Neu5Ac(a2-3)Gal(b1-3)GlcNAc(b1-6)GalNAc
# Outline: as §1
# [27] = target: Neu5Ac(a2-3)Gal(b1-4)GlcNAc(b1-6)GalNAc
# Outline: as §1
# [28] = target: Neu5Ac(a2-6)Gal(b1-4)GlcNAc(b1-2)Man(a1-3)[Man(a1-6)]Man(b1-4)GlcNAc(b1-4)GlcNAc
# Outline: as §1
# [29] = target: Neu5Ac(a2-6)Gal(b1-4)GlcNAc(b1-2)Man(a1-3)[Neu5Ac(a2-6)Gal(b1-4)GlcNAc(b1-2)Man(a1-6)]Man(b1-4)GlcNAc(b1-4)GlcNAc
# Outline: as §1
# [30] = target: Neu5Ac(a2-6)Gal(b1-4)GlcNAc(b1-3)Gal(b1-3)GlcNAc
# Outline: as §1
# [31] = target: Neu5Ac(a2-6)Gal(b1-4)GlcNAc(b1-3)Gal(b1-4)GlcNAc
# Outline: as §1
# Neu5Ac(a2-6)GalNAc = target: Neu5Ac(a2-6)GalNAc
# Outline: as §1
# Neu5Gc(a2-6)GalNAc = target: Neu5Gc(a2-6)GalNAc
# Outline: as §1
binder,measurement,setting,value
B1,glycan array binding signal (z-score),[1],3.46
same,glycan array binding signal (z-score),[2],0.055
same,glycan array binding signal (z-score),[3],0.124
same,glycan array binding signal (z-score),[4],3.79
same,glycan array binding signal (z-score),[5],-0.032
same,glycan array binding signal (z-score),Fuc(a1-2)[Gal(a1-3)]Gal,-0.382
same,glycan array binding signal (z-score),[6],-0.479
same,glycan array binding signal (z-score),[7],-0.261
same,glycan array binding signal (z-score),[8],0.313
same,glycan array binding signal (z-score),Gal(a1-4)Gal(b1-4)GlcNAc,1.24
same,glycan array binding signal (z-score),[9],-0.547
same,glycan array binding signal (z-score),[10],-0.443
same,glycan array binding signal (z-score),[11],-0.457
same,glycan array binding signal (z-score),[12],4.42
same,glycan array binding signal (z-score),[13],5.03
same,glycan array binding signal (z-score),[14],1.07
same,glycan array binding signal (z-score),[15],5.75
same,glycan array binding signal (z-score),[16],1.91
same,glycan array binding signal (z-score),[17],-0.276
same,glycan array binding signal (z-score),[18],3.34
same,glycan array binding signal (z-score),[19],-0.356
same,glycan array binding signal (z-score),[20],7.63
same,glycan array binding signal (z-score),Gal(b1-4)GlcNAc6P,5.02
same,glycan array binding signal (z-score),Gal3S(b1-4)Glc6S,-0.387
same,glycan array binding signal (z-score),[21],-0.116
same,glycan array binding signal (z-score),GalNAc(b1-3)GlcNAc,3.98
same,glycan array binding signal (z-score),[22],-0.342
same,glycan array binding signal (z-score),[23],-0.395
same,glycan array binding signal (z-score),[24],-0.368
same,glycan array binding signal (z-score),[25],-0.398
same,glycan array binding signal (z-score),Man(a1-3)[Man(a1-6)]Man,-0.507
same,glycan array binding signal (z-score),[26],-0.247
same,glycan array binding signal (z-score),[27],3.92
same,glycan array binding signal (z-score),[28],-0.24
same,glycan array binding signal (z-score),[29],0.183
same,glycan array binding signal (z-score),[30],0.131
same,glycan array binding signal (z-score),[31],3.16
same,glycan array binding signal (z-score),Neu5Ac(a2-6)GalNAc,5.42
same,glycan array binding signal (z-score),Neu5Gc(a2-6)GalNAc,-0.265
